# Coupling enz = inhibits coupling enzyme system, counter-screen for aldolase hits; coupling enzyme system counterscreen, AmpLite Red fluorescence; activity change, negative = inhibition, % at 58.2 µM, hits read low; 290,000 tested, 0.67% active; in the data active = activity change below about -30%
#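 Fluorescence at 525 nm excitation and 598 nm emission measured inhibition of the coupled detection system without aldolase. Compounds (at 57.5 uM final) were preincubated 10 min at room temperature with coupling enzyme reagent before a 20 min substrate/AmpLite Red step.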
# Sfp inh = inhibitors of Bacillus subtilis Sfp phosphopantetheinyl transferase | Q9F4F7 | Biochemical Sfp PPTase activity, qHTS | Potency, µM, for inactives: largest response in the series, negative = inhibition, hits mostly inhibitors | 310,000 tested, 3.5% active | AID 1490;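 also: the enzyme is Sfp with the accession as filed and its product quenches rhodamine fluorescence; potency is read from the fitted curve at half-maximal effect; 0% = enzyme reaction without inhibitor and -100% = no enzyme wells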
#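 Compounds were incubated with enzyme (final 15 nM) for 15 min at room temperature before substrate addition started the reaction. Fluorescence at 525 nm excitation, 598 nm emission was recorded immediately and after 30 minutes.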
# Tau fibril FP = tau fibrillization inhibition (FP). K18 P301L tau heparin fibrillization, Alexa594 FP, 6 h. 280,000 tested, 0.39% active. AID 1468. Potency, µM (top dose mostly 57.7 µM), inactives show at the highest dose activity, negative = inhibition, actives largely listed as inhibitors. P10636; also: potency is read from the fitted curve at half-maximal effect; nearly all actives have a fitted effect of over 55% in size
# Target sequence (P10636 561-689 P618L limits assumed): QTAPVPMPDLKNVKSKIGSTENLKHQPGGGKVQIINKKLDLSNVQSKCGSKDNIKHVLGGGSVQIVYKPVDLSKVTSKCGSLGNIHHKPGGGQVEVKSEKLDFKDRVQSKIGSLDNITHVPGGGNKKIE
#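 Read-out: fluorescence polarization of Alexa 594-labeled tau (0.24 uM), 555 nm excitation, 632 nm emission. Mixtures held 15 uM unlabeled K18 P301L, compound and 20 uM heparin, pH 7 acetate buffer, incubated 6 hr at 37 C.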
# Tau fibril ThT = tau fibrillization inhibition (ThT binding); recombinant tau K18 P301L, heparin-induced fibrillization, ThT fluorescence; 270,000 tested, 2.1% active; P10636; Potency, µM (doses to about 57.4 µM), without a hit: at the top dose activity, negative = inhibition, most hits filed as inhibitors; AID 1460; also: potency is read from the fitted curve at half-maximal effect; nearly all actives have a fitted effect of over 55% in size
#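 Recombinant human tau K18 fragment […] carrying P301L, 15 uM unlabeled plus 0.24 uM Alexa 594-labeled, was fibrillized with 20 uM heparin in 100 mM sodium acetate pH 7 for 6 hr at 37 C; 30 uM ThT fluorescence read after 1 hr.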
# KDM4E inh = inhibitors of human JMJD2E histone demethylase; B2RXH2; 230,000 tested, 1.6% active; Potency, µM (titrated, usually from 57.1 µM), without a hit: at the top dose activity change, negative = inhibition, most hits filed as inhibitors; JMJD2E catalytic domain, FDH-coupled NADH fluorescence (FDH is formaldehyde dehydrogenase);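 also: potency is read from the fitted curve at half-maximal effect; 0% = wells with enzyme and -100% = buffer wells without enzyme; nearly all actives have a fitted effect of over 50% in size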
# Target sequence (B2RXH2 1-337 limits assumed): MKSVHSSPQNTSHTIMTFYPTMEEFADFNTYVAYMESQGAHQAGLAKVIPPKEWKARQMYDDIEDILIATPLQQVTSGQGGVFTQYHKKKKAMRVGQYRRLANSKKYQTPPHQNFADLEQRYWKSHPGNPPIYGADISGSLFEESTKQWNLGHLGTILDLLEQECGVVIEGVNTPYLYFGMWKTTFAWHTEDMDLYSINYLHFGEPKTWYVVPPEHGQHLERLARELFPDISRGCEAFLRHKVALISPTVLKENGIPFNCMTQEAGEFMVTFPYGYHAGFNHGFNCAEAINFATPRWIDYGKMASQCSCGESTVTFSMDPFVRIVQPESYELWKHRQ
# Tau fluor counter = counter-screen for tau fibril formation inhibitors | Potency, µM (titrated, usually from 57.7 µM), for inactives: top-dose activity change, negative = decrease | 280,000 tested, 0.93% active | tau K18 P301L Alexa594 fluorescence, heparin fibrillization; also: potency is read from the fitted curve at half-maximal effect; nearly all actives have a fitted effect of over 55% in size
#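 Human tau K18 P301L (15 uM unlabeled, 0.24 uM Alexa 594-labeled) in 100 mM sodium acetate pH 7 with 20 uM heparin, 6 hr at 37 C. ThT 30 uM added, 1 hr ambient; Alexa 594 FP and total fluorescence read at 555/632 nm.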
# The depositor's hits bear a star; ? = inconclusive; · = no result given; [ ] = remark or other dose. Most compounds without a hit are left out; they make up all but 5.3% or so of the library. Unless noted, calls follow the shape of the dose curve; as a rule, active = well fitted curve in the direction sought with a large enough effect; inconclusive = small, poorly fitted or top-dose-only effect, or another doubt; inactive = no such curve, though single readings can be large; an effect the other way counts as inactive or inconclusive. Unless noted, % is scaled to controls: 0 for no effect and ±100 for the full control effect.
SMILES,Coupling enz,Sfp inh,Tau fibril FP,Tau fibril ThT,KDM4E inh,Tau fluor counter
Nc1c(N2CCOCC2)cc(Cl)c2nonc12,-37.8*,-8.5%,?,15.8µM*,?,-24.5%
CC(=O)N1N=C(c2ccc(Cl)cc2)CC1c1ccco1 (centres undefined),3.7,?,3.3%,-4.0%,3.4%,-2.2%
CCCCNC(=O)Nc1cc(C(F)(F)F)c[nH]c1=O,-43.1*,0.6%,-10.7%,-3.0%,2.6%,-7.1%
CCN1C(=O)/C(=C\C=C2/C=CC=CN2CC)SC1=S,-31.0*,?,?,14.1µM*,?,-22.0%
O=Cc1[nH]c2ccccc2c1N(C(=O)CCl)c1ccccc1,1.9,8.7%,?,31.6µM*,-17.2%,-26.8%
CCn1ccc2cc(S(=O)(=O)N3CCCN(C(=O)Nc4ccc(C)cc4Cl)CC3)ccc21,·,·,4.0%,-1.6%,·,-10.1%
CS(=O)(=O)c1ccc(C(=O)NCCN2C(=O)S/C(=C\c3cccnc3)C2=O)cc1[N+](=O)[O-],-0.9,-25.5%,?,15.8µM*,-15.7%,?
COc1cc(OC)cc(C(=O)Nc2ccc(-c3nc4ccccc4o3)cc2)c1,0.4,8.91µM*,?,?,?,?
COc1ccc2c(c1)Cc1sc(NC(=O)c3ccco3)nc1-2,·,-18.7%,6.8%,?,13.5%,?
CCCCCCC(=O)Cc1cc(OC)c(OC)cc1/C=C(/C(C)=O)C(=O)OC,-1.2,12.1%,5.6%[11.6 µM],-7.4%[11.5 µM],·,0.4%[11.6 µM]
CCOC(=O)C1=C(N)OC2=C(C(=O)CCC2)C1c1cccs1 (centres undefined),-40.2*,?,4.2%,-7.6%,-8.5%,-1.3%
COCCn1c(=O)c(-c2ccc(F)cc2)nc2cnc(N3CCOCC3)nc21,-2.4,34.1%,·,·,·,·
CN(C1=C(N2CCOCC2)C(=O)c2ccccc2C1=O)c1ccccc1,-40.5*,-7.4%,-12.0%,?,-1.0%,?
CC(=O)Nc1ccc(Nc2nc(C)c([N+](=O)[O-])c(N(C)c3ccccc3)n2)cc1,0.4,7.3%,?,15.8µM*,-4.6%,17.8µM*[quencher]
CC(C)(C)C(=O)COC(=O)c1ccc(N)c([N+](=O)[O-])c1,2.3,12.9%,-5.2%,2.8%,2.5%,-4.5%
CCC/C=C1\CCCOC(C(=O)NCc2ccc(C)o2)(C(F)(F)F)C1 (centres undefined),-1.3,50.1µM*,·,·,·,·
COc1ccc(COc2cc(-c3cccc(OC)c3)nc3ccc(N)cc23)cc1,-1.1,-11.2%,?,?,?,12.6µM*[quencher]
Cc1cc(C(=O)CCl)c(C)n1CCc1ccccc1,1.9,20µM*,-0.9%,?,?,-12.1%
CCN1C(C)=C(C(=O)OC)C(c2ccccc2)N2C(=O)[C@@]3(C(=O)OC)O[C@@]12C1C(=O)N(C)C(=O)C13 (some centres undefined),1.1,-7.0%,-2.0%[11.6 µM],-8.2%[11.5 µM],·,-2.6%[11.6 µM]
Cc1cc(N=Cc2c(O)ccc3ccccc23)no1,-42.8*,-13.0%,?,22.4µM*,-20.2%,?
COc1cc(O)c(C(=O)c2ccccc2)cc1O,-46.5*,11.2µM*,14.1µM*,7.94µM*,?,12.6µM*[quencher]
CCCCS(=O)(=O)/C=C\C=C/S(=O)(=O)CCCC,0.2,11.2µM*,?,?,-6.6%,-5.0%
CCOC(=O)c1c(N)sn(-c2ccccc2C)c1=S,2.3,17.8µM*,?,?,-17.9%,-18.5%
COc1ccccc1C(=O)Nc1cc2c(cc1N1CCOCC1)n(C)c(=O)n2C,·,·,0.6%,-11.0%,·,-10.0%
CCN(CC)CCOC(=O)c1ccc(NC(=O)CCCN2C(=O)/C(=C\c3cccs3)SC2=S)cc1,·,50.1µM*,·,·,·,·
SMILES,Coupling enz,Sfp inh,Tau fibril FP,Tau fibril ThT,KDM4E inh,Tau fluor counter
O=c1cc(N2CCCCC2)c(-c2ccccc2)nn1Cc1ccc(Cl)cc1Cl,-4.6,?,-3.6%,-14.4%,-20.3%,-3.4%
CC(C)CC(=O)N=Nc1c(O)[nH]c2ccccc12,-0.6,4.5%,-7.1%,-5.0%,1.2%,-6.3%
COc1ccc(OC)c(C2OCCC=CC2C)c1 (centres undefined),2.5,11.1%,-4.8%[11.6 µM],-3.3%[11.5 µM],·,-1.7%[11.6 µM]
CCOCCCn1c(=N)c(C(=O)NCc2cccnc2)cc2c(=O)n3cc(C)ccc3nc21,·,·,0.7%,-7.9%,·,-11.8%
COc1ccccc1CNC(=O)CCC1N=C2c3ccccc3N=C(SCc3cccc(Cl)c3)N2C1=O (centres undefined),·,·,-6.3%,-3.3%,·,9.2%
NS(=O)(=O)c1ccc(-c2ccc(/C=C3\C(=O)Nc4ccccc43)o2)cc1,-0.3,12.4%,·,·,·,·
Cn1ncc2c(Nc3cccc(C#N)c3)ncnc21,·,·,-2.7%,1.1%,·,-9.9%
O=C(NCC(c1cccnc1)N1CCc2ccccc2C1)C(=O)Nc1ccccc1 (centres undefined),·,·,9.6%,1.58µM*,·,-25.6%
CC1CCCN(CCOc2ccc3ccccc3c2Br)C1 (centres undefined),0.3,15.8µM*,2.0%,-7.8%,?,-5.5%
COc1ccc(N2CCN(c3nc(-c4cccs4)nc4ccccc34)CC2)cc1,0.2,-15.6%,-3.6%,?,?,?
N#Cc1nc(NCC2CC2)nc(Nc2ccccc2)n1,-0.7,·,·,·,·,·
O=C(NNc1c2ccccc2nc2ccccc12)c1cccc(O)c1,-1.3,-2.1%,13.2%,2.82µM*,?,14.1µM*[quencher]
CCCCCSc1nc2sc3c(c2c(=O)n1-c1ccc(OC)cc1)CCN(C(C)=O)C3,·,·,-8.0%,?,·,-18.6%
COc1ccccc1NC(CC(=O)c1ccccc1)C(=O)OCC(=O)c1ccc(F)cc1 (centres undefined),-2.0,?,9.2%,-14.5%,-2.6%,-13.1%
COc1cc2c(cc1NC(=S)Nc1cccc3ccccc13)oc1ccccc12,-9.6,?,-7.0%,?,?,?
O=C(NS(=O)(=O)c1ccc(F)cc1)O[C@@H]1C(=O)c2cc(Br)ccc2O[C@H]1c1ccc2c(c1)OCO2,1.2,-10.4%,?,?,3.2%,-13.3%
COc1c(O)c(O)c2oc(-c3ccccc3)cc(=O)c2c1OC,2.7,3.16µM*,-2.5%,?,31.6µM*,?
COc1ccc(C(N)=S)c(OC)c1,1.2,44.7µM*,-1.6%,-4.4%,-0.7%,0.2%
C#CCn1c(=NC(=O)c2ccc(S(=O)(=O)N3CCc4ccccc4C3)cc2)sc2cc(S(N)(=O)=O)ccc21,-0.2,19.7%,?,5.1%,6.31µM*,-5.6%
